# Test results from PubChem BioAssay (Tox21).
# Calls of active or inactive are those of the source. Entries that show only a call come without a potency. Calls follow the shape of the dose curve; as a rule, active = well fitted curve in the direction sought with a large enough effect in the repeat runs; inconclusive = weak or mixed curves; inactive = flat fitted curve, though single readings scatter.
# Assay: qHTS assay to test for compound auto fluorescence at 535 nm (green) in HepG2 cells (AID 720675)
# Conditions: green autofluorescence 485/535 nm, 1 h; series mostly up to 91.3 µM
# From the text: National Center for Advancing Translational Sciences [NCATS]
# NIH Chemical Genomics Center [NCGC]
# U.S. Environmental Protection Agency [EPA]
# National Institutes of Environmental Health Sciences [NIEHS]
# National Toxicology Program [NTP]
# U.S. Food and Drug Administration [FDA]
# Compound auto fluorescence often interferes with screening of the compound library against various biological targets and signaling pathways. Some of these compounds may have fluorophoric properties. Such properties may interfere with the assay outputs resulting in false positives and/or negatives. To decrease such complications and ensure the compound activities are relevant in terms of biological response, the Tox21 10K compound library was screened for auto fluorescence.
# From the fluorophores used as reporter signals in our screening assays, the auto fluorescence equivalencies of compounds against three fluorophores have been evaluated: Triamterene, Fluorescein and Rose Bengal sodium for blue, green and red fluorescence, respectively. The fluorescence intensities were measured using Excitation/Emission wavelengths at 405/460nm, 485/535nm and 540/590nm for blue, green and red labels, respectively. This assay includes the green fluorescence data.
# Tox21 Assay Protocol Summary:
# 2,000 HepG2 cells in 5 uL of culture medium (MEM containing 10% FBS) per well were dispensed into black wall/clear bottom 1536-well plates using a Multidrop Combi Dispenser (ThermoFisher Scientific, Waltham, MA). The assay plates were incubated overnight at 37 C to allow cell attachment to the well bottom, followed by the transfer of 23 nL compound or DMSO vehicle by a pintool work station (Kalypsys , San Diego, CA). After the assay plates were incubated for 1 hr at 37 C and 5% CO2, fluorescence intensities in the assay plates were measured by an Envision (PerkinElmer, Shelton, CT) plate reader using three labels for measuring blue, green and red fluorescence at […] 460, 535 and 590 nm respectively.
row,SMILES,Potency
1,Cc1ccc(-c2cc(C(F)(F)F)nn2-c2ccc(S(N)(=O)=O)cc2)cc1,inactive
2,O=C(O)c1cc(Cl)cc(Cl)c1,inactive
3,CNCCC(Oc1ccc(C(F)(F)F)cc1)c1ccccc1 (stereo not given),inactive
4,CC1=C(C=O)C(C)(C)CC=C1,inactive
5,CC(C)(C)NC(=O)[C@@H]1CN(Cc2cccnc2)CCN1C[C@@H](O)C[C@@H](Cc1ccccc1)C(=O)N[C@H]1c2ccccc2C[C@H]1O,inactive
6,C=CS(=O)(=O)O,inactive
7,OCC(CO)N[C@H]1C[C@](O)(CO)[C@@H](O)[C@H](O)[C@H]1O,inactive
8,CCOc1ccccc1C(N)=O,inactive
9,Nc1ccc2cc3ccccc3cc2c1,inactive
10,C/C=C/c1ccc(OCC)c(O)c1,inactive
11,O=Nc1ccc(Nc2ccccc2)cc1,inactive
12,O=C(O)c1cccc(C(=O)O)c1,inactive
13,CC(=O)Nc1ccc(C(=O)CCl)cc1,inactive
14,CCn1cc(C(=O)O)c(=O)c2cc(F)c(N3CCNC(C)C3)c(F)c21 (stereo not given),inactive
15,CC(C)(C)c1ccccc1,inactive
16,c1ccc2cc3c(ccc4ccccc43)cc2c1,inactive
17,CCCOC(=O)c1cc(O)c(O)c(O)c1,inactive
18,C=CC(=O)OCCCCCCCC,inactive
19,Nc1nc2ccccc2[nH]1,inactive
20,CC(C)(c1ccccc1)c1ccc(Nc2ccc(C(C)(C)c3ccccc3)cc2)cc1,inactive

row,SMILES,Potency
1,O=C(O)CP(=O)(O)O,inactive
2,CCCCCCCCCCCCc1ccccc1O,inactive
3,C=CC(=O)OCCCCCCOC(=O)C=C,inactive
4,BrC1CCC(Br)C(Br)CCC(Br)C(Br)CCC1Br (stereo not given),inactive
5,CN(C)c1ccc(C(=C2C=CC(=[N+](C)C)C=C2)c2ccccc2)cc1,inactive
6,CC1COC(=O)O1 (stereo not given),inactive
7,Cc1cccc2n[nH]nc12,inactive
8,COc1cc(C(=S)N2CCOCC2)ccc1O,inactive
9,NC(=Nc1ccccc1)Nc1ccccc1,inactive
10,COC(c1ccccc1)(c1ccccc1)[C@H](Oc1nc(C)cc(C)n1)C(=O)O,inactive
11,O=C1CC2(CCCC2)CC(=O)N1CCCCN1CCN(c2ncccn2)CC1,inactive
12,CCCCCC(=O)O[C@]1(C(C)=O)CC[C@H]2[C@@H]3CCC4=CC(=O)CC[C@]4(C)[C@H]3CC[C@@]21C,inactive
13,CC1=CC(=O)c2ccccc2C1=O,inactive
14,c1cc(C(c2ccc(OCC3CO3)cc2)C(c2ccc(OCC3CO3)cc2)c2ccc(OCC3CO3)cc2)ccc1OCC1CO1 (stereo not given),inactive
15,CC(=O)OCCOCCOCCOC(C)=O,inactive
16,O=C(O)CCc1ccccc1,inactive
17,NC(N)=NC(=O)Cc1c(Cl)cccc1Cl,inactive
18,CCN(CC)C(=O)Nc1ccc(OCC(O)CNC(C)(C)C)c(C(C)=O)c1 (stereo not given),inactive
19,O=C(Cl)c1cccc(C(=O)Cl)c1,inactive
20,CC(=O)CC(C)=O,inactive
